Hits are enriched below; roughly 9% of the tested compounds scored in any of these assays.
HPGD block = blocks human HPGD enzyme activity | P15428 | purified HPGD, NADH fluorescence kinetic, PGE2 substrate | Potency, µM, usual class: inhibitors | 150,000 compounds, 4.3% hits
Target sequence (P15428 whole entry, looked up): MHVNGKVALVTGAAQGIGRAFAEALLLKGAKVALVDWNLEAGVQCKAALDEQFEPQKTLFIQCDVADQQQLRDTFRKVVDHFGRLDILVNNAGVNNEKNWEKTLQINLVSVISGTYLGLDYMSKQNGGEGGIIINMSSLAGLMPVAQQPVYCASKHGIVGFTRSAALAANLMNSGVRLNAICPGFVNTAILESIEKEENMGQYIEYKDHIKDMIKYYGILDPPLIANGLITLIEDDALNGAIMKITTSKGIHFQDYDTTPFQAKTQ
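NADH formation kinetics: reaction with 30 uM PGE2 and 1 mM NAD+ (final), 20 nM enzyme, Tris-HCl pH 8 with Tween 20, after 15 min compound preincubation at room temperature. Fluorescence change, last versus first of five reads.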
IMPase inh = cell-permeable inhibitors of inositol monophosphatase (IMPase). AID 901. 120,000 tested, under 10 active. CHO-M1 cells, IP1 accumulation, HTRF TR-FRET ratio. P97697. inhibition (IP1 accumulation), % at 46.1 µM; active = well fitted curve in the direction sought with a large enough effect in the signal ratio, not every such curve was filed as active; inconclusive = small, poorly fitted or top-dose-only effect, or a change in a side signal; inactive = no such curve, though single readings can be large or run the other way; the % refers to the signal ratio;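 also: cells stimulated with carbachol in lithium chloride buffer; higher means more IMPase inhibition seen as more IP1 and lower FRET ratio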
Target sequence (P97697 whole entry, looked up): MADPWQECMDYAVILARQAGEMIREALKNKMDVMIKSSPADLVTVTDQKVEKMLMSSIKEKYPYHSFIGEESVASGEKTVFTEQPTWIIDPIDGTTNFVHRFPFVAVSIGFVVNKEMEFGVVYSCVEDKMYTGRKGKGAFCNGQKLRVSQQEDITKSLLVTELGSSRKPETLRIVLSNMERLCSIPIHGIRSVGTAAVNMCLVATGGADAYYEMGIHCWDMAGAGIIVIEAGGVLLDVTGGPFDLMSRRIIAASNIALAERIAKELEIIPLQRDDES
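Measured: the HTRF emission ratio (665/620 nm) plus the 620 nm donor channel, each fitted to the Hill equation to give AC50. Cells were CHO-M1 given compounds up to 46 uM and a 30 min carbachol stimulation at 37C.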
ALDH1A1 inh = inhibitors of human aldehyde dehydrogenase 1A1. 220,000 compounds, 7.3% hits. Purified ALDH1A1, NADH fluorescence, propionaldehyde substrate. P00352. Potency, µM (series often up to 75.3 µM), usual class: inhibitors
A number is an active result; ! = repeats disagree; [ ] = another dose, or the depositor's remark. Unless noted, calls follow the shape of the dose curve; as a rule, active = well fitted inhibition curve with a large enough effect (not every such curve was filed as active); inconclusive = small, poorly fitted or top-dose-only effect, or another doubt; inactive = no such curve, though single readings can be large or run the other way.

How did COc1ccc(C(C)=O)cc1COC(=O)CNC(=O)c1ccc(Cl)cc1 do in these assays?
HPGD block: 15.8µM; IMPase inh: inactive; ALDH1A1 inh: inactive

Results for COCCNC(=O)CSc1cc(=O)n(C)c2cc(Cl)ccc12 ?
ALDH1A1 inh: inactive

Results for COc1cc(NS(=O)(=O)c2ccc(NC(C)=O)cc2)ncn1 ?
HPGD block: inactive; IMPase inh: inactive; ALDH1A1 inh: inactive

What do the screens show for `Cc1cc(C)nc(SCC(=O)c2cc3ccccc3oc2=O)n1`?
HPGD block: 17.8µM; IMPase inh: inactive; ALDH1A1 inh: 14.1µM

How did CC1CCN(S(=O)(=O)c2ccc3c(c2)c(=O)c(C(=O)NC2CCCC2)cn3C)CC1 do in these assays?
HPGD block: inactive; IMPase inh: inactive; ALDH1A1 inh: inconclusive

How did CCN(CC)S(=O)(=O)c1cccc(NC(=O)/C=C/c2cccc([N+](=O)[O-])c2)c1 do in these assays?
HPGD block: inactive; IMPase inh: inactive; ALDH1A1 inh: 7.9µM

How did COC(=O)C1=C(C(=O)OC)[C@@H]2N(C)c3ccc(OC)cc3[C@@]23C[C@@H](C(=O)OC)N(S(=O)(=O)c2ccc(C#N)cc2)C3=N1 do in these assays?
HPGD block: inactive; ALDH1A1 inh: inactive[13.5 µM]

What do the screens show for `O=C(c1cc2ccccc2oc1=O)N(c1ccccc1)C1C=CS(=O)(=O)C1` (stereo not given)?
HPGD block: inactive; IMPase inh: inactive; ALDH1A1 inh: inactive

Results for Cn1ncc([N+](=O)[O-])c1C(=O)n1nnc2ccccc21 ?
ALDH1A1 inh: inactive

How did C/C(CC(=O)Nc1cccc2c1CCCC2)=N\NC(=O)COc1ccccc1 do in these assays?
HPGD block: inactive; ALDH1A1 inh: 9.5µM

Results for CC(C)c1onc(C(=O)N2CCOCC2)c1[N+](=O)[O-] ?
ALDH1A1 inh: inactive

What do the screens show for `Cn1cccc1C(=O)N1CCC2(CC1)CN(Cc1cc(C(F)(F)F)cc(C(F)(F)F)c1)C2`?
HPGD block: inactive; ALDH1A1 inh: inactive

How did COC(=O)C(C(=O)OC)C1c2ccccc2C=C(C)N1C(=O)OC (stereo not given) do in these assays?
HPGD block: inactive; ALDH1A1 inh: inactive[13.5 µM]

Results for Cn1c(=S)[nH]c2c(c1=O)C(C)(C)Cc1ccccc1-2 ?
ALDH1A1 inh: 8.9µM

Results for O=CN1CCN(C2CC(=O)N(c3ccc(Br)cc3)C2=O)CC1 (stereo not given) ?
HPGD block: inactive; IMPase inh: inactive; ALDH1A1 inh: inconclusive

Results for O=C(CCCNS(=O)(=O)c1ccccc1)NCc1ccco1 ?
HPGD block: inactive; IMPase inh: inactive; ALDH1A1 inh: inactive

How did C[C@H]1Cc2c(-c3ccccc3)nc3c(c2CO1)CN(S(=O)(=O)c1ccc(C#N)cc1)CC3 do in these assays?
HPGD block: inactive; ALDH1A1 inh: inactive[13.5 µM]

What do the screens show for `COc1ccc(-n2cccc2C=O)cc1OC`?
HPGD block: inactive; IMPase inh: inactive; ALDH1A1 inh: inactive

Results for CCCCCCCCNC(=O)c1cccnc1SCC(=O)Nc1ccccc1OC ?
HPGD block: inactive; IMPase inh: inactive; ALDH1A1 inh: inactive

What do the screens show for `O=C(CN1C(=O)NC2(CCOc3ccccc32)C1=O)Nc1cccc(Cl)c1` (stereo not given)?
ALDH1A1 inh: inactive

How did CC(C)CC(=O)c1c[nH]c(C(=O)NCCCN2CCOCC2)c1 do in these assays?
HPGD block: inactive; IMPase inh: inactive; ALDH1A1 inh: inactive

How did COc1ccc(C2C(C(=O)O)CCC(=O)N2c2ccc(OC)cc2)cc1 (stereo not given) do in these assays?
HPGD block: inactive; IMPase inh: inactive; ALDH1A1 inh: inactive

How did CCOC(=S)SCC(=O)N1CCc2ccccc2C1C1C(=O)CCCC1=O (stereo not given) do in these assays?
HPGD block: inactive; IMPase inh: inactive; ALDH1A1 inh: inconclusive

What do the screens show for `Cc1sc2c3ccsc3ccc2[n+]1C`?
ALDH1A1 inh: 4.5µM

What do the screens show for `CN1CCN(C(=O)c2cc3nc(-c4ccc(Cl)cc4)cc(C(F)(F)F)n3n2)CC1`?
HPGD block: inconclusive; IMPase inh: inactive; ALDH1A1 inh: inconclusive

What do the screens show for `S=C(c1nc2ccccc2[nH]1)N1CCOCC1`?
HPGD block: inconclusive; IMPase inh: inactive; ALDH1A1 inh: 13µM

How did CCOC(=O)C1=C(CC)OC(N)=C(C#N)C1c1ccc(OC)cc1OC (stereo not given) do in these assays?
HPGD block: inactive; IMPase inh: inactive; ALDH1A1 inh: inactive

Results for COc1cccc(NC(=O)CSc2ncnc3c2oc2ccccc23)c1 ?
HPGD block: inactive; IMPase inh: inconclusive; ALDH1A1 inh: inactive

What do the screens show for `O=C1C=CC(=O)N1c1ccc(OC(F)F)cc1`?
HPGD block: 7.08µM; ALDH1A1 inh: 0.708µM

Results for CC(C)N(C(=S)Nc1cccc(C(F)(F)F)c1)C(C)c1ccccn1 (stereo not given) ?
ALDH1A1 inh: inactive

What do the screens show for `CC(C)[C@H](NC(=O)c1ccccc1)C(=O)OCC(=O)N1CC2(C)CC1CC(C)(C)C2` (stereo not given in full)?
HPGD block: inactive; ALDH1A1 inh: inactive

What do the screens show for `Cc1noc(NS(=O)(=O)c2ccc(NC(=O)CS(=O)(=O)c3ccccc3)cc2)c1C`?
HPGD block: inactive; IMPase inh: inactive; ALDH1A1 inh: inactive

Results for CC(=O)c1ccc(NS(=O)(=O)c2ccc(C)cc2)cc1 ?
HPGD block: inconclusive; IMPase inh: inactive; ALDH1A1 inh: inactive

Results for CC1(C)O[C@H]2C[C@@H]3[C@H]4CCC5=CC(=O)CC[C@@]5(C)[C@]4(F)[C@@H](O)C[C@@]3(C)[C@@]2(C(=O)CCl)O1 ?
HPGD block: inactive; IMPase inh: inactive; ALDH1A1 inh: inactive

What do the screens show for `CC(=O)OCCCNc1cc(Sc2ccc(C)cc2)c2nonc2c1[N+](=O)[O-]`?
HPGD block: inactive; IMPase inh: inactive; ALDH1A1 inh: inactive

Results for CC(=O)/C(N=Nc1c(C)n(C)n(-c2ccccc2)c1=O)=C(\C)O ?
ALDH1A1 inh: inactive

Results for Cc1ccc(-c2ccc(/C=N/N=C3/NC(=O)C(CC(=O)O)S3)o2)c([N+](=O)[O-])c1 (stereo not given) ?
HPGD block: 17.8µM; IMPase inh: inactive; ALDH1A1 inh: inactive

Results for O=C(c1ccccc1)c1coc2ccc(O)c(Cl)c12 ?
HPGD block: 14µM; IMPase inh: inactive; ALDH1A1 inh: inconclusive

What do the screens show for `CCc1ccccc1N1CSC2=C(C#N)C(c3cc(OC)c(OC)cc3OC)CC(=O)N2C1` (stereo not given)?
HPGD block: 7.94µM; IMPase inh: inactive; ALDH1A1 inh: inconclusive

Results for COc1ccccc1N1CCN(C(=O)c2ccc([N+](=O)[O-])s2)CC1 ?
IMPase inh: inactive; ALDH1A1 inh: inactive

How did COc1cccc(C2C(C(=O)Nc3ccccc3)=C(C)N=c3s/c(=C/c4ccc(OCC(=O)O)cc4)c(=O)n32)c1 (stereo not given) do in these assays?
HPGD block: inactive; ALDH1A1 inh: inactive

What do the screens show for `Cc1ccccc1C(=O)NC(C)c1ccc2c(c1)CCCC2` (stereo not given)?
HPGD block: inactive; IMPase inh: inactive; ALDH1A1 inh: inactive

What do the screens show for `CC(C)(C)n1nc2c(c1NC(=O)c1ccc(S(=O)(=O)N3CCCCC3)cc1)CS(=O)C2` (stereo not given)?
HPGD block: inactive; IMPase inh: inactive; ALDH1A1 inh: 25µM

How did CCc1ccc(OCc2nnc(SCCN3CCOCC3)n2C)cc1 do in these assays?
HPGD block: inactive; IMPase inh: inactive; ALDH1A1 inh: inconclusive

Results for Cc1ccc(C2CC(=O)N3CN(c4ccc(Br)cc4)CSC3=C2C#N)o1 (stereo not given) ?
HPGD block: inconclusive; IMPase inh: inactive; ALDH1A1 inh: inconclusive

How did COC(=O)c1c(CSc2cccc(C)c2)noc1C(=O)NCc1ccco1 do in these assays?
HPGD block: 11.2µM; IMPase inh: inconclusive; ALDH1A1 inh: inconclusive
